Source: PubChem BioAssay (several laboratories)
The list is not random: actives were taken first. Their share in the collection is about 4.7%.
proKLK7 act: activators of human kallikrein-7 zymogen; activation, % at 7 µM; purified proKLK7, EDANS-DABCYL substrate fluorescence; 100% is mature enzyme control, 0% vehicle; actives 0.9% (n = 370,000);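 active = activation above the mean of all tested compounds plus 3 SD, computed per campaign excluding outliers beyond control limits, cut at about 13% in these data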
Target sequence (P49862 whole entry, looked up): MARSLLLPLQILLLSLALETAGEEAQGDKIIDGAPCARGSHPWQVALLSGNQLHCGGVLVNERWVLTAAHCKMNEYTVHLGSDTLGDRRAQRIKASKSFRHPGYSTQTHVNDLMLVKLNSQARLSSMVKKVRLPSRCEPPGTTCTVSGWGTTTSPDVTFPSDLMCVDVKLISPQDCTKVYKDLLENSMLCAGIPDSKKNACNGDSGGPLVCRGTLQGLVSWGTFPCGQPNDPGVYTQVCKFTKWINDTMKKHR
ADAM17 inh: inhibits human ADAM17; P78536; recombinant ADAM17, EDANS/DABCYL FRET peptide cleavage; inhibition, % at 6.95 µM; actives 0.83% (n = 370,000); AID 720648;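 active = inhibition above the mean of compounds lying between control limits plus 3 SD, set per campaign, cut at about 8.5% in these data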;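 note: 0% = DMSO-only wells as the low control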
ADAM10 inh: inhibitors of human ADAM10. O14672. recombinant ADAM10, EDANS/DABCYL FRET peptide cleavage, 3 h. inhibition, % at 7 µM. actives 0.62% (n = 370,000);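 active = inhibition above a per-campaign cutoff equal to the mean of compounds falling between control-based bounds plus 3 SD, cut at about 20% in these data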;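 note: 0% = DMSO wells while the 100% control is not disclosed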
MPTP block: permeability transition pore inhibition. inhibition, % at 10 µM. actives 1.4% (n = 360,000). isolated mouse mitochondria, Ca2+ swelling absorbance, 30 min;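 active = inhibition of 50% or more, scaled per plate between neutral and stimulator controls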;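 note: 0% = DMSO wells given calcium and 100% = 1 mM EGTA wells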
Pemphigus Ab inh: inhibitors of pemphigus antibody binding to human desmoglein-3; AID 588358; P32926; DSG3-coupled beads, scFv-anti-DSG3-GFP binding, flow cytometry; hits give low values; actives 0.48% (n = 310,000); binding (percent of control), % at 10 µM;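 active = binding more than 3 SD below its plate's average and above zero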;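 note: hits lower antibody fragment binding to DSG3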
rCAG RNA binder: molecules binding r(CAG) RNA repeats. r(CAG) RNA repeat, TO-PRO-1 dye displacement fluorescence. inhibition, % at 3 µM. actives 1.3% (n = 370,000). AID 651821;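 active = inhibition above the plate cutoff, the mean of all test compounds on that plate plus 3 SD, cut at about 35% in these data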;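 note: 0% = DMSO alone and 100% = 100 µM mitoxantrone as full dye displacement; higher means more dye released from RNA so lower well fluorescence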
ADAM10 confirm: human ADAM10 inhibition, confirmation. shares compounds with ADAM10 inh. ADAM10 QFRET peptide cleavage, EDANS fluorescence. inhibition, % at 6.95 µM. actives 1% (n = 2,100). AID 743208;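 active = inhibition above about 20% chosen separately for each screening run, limit read from the data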;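 note: 0% = DMSO wells and 100% = marimastat wells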
ADAM17 ctr: counter-screen for ADAM10 exosite inhibitors: inhibitors of human ADAM17 | shares compounds with ADAM10 inh | ADAM17 QFRET peptide cleavage, EDANS fluorescence | inhibition, % at 6.95 µM | actives 0.5% (n = 2,100) | AID 743214;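 active = mean triplicate inhibition above the solvent-only control wells' mean plus 3 SD, cut at about 12% in these data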;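 note: 0% = DMSO wells and 100% = marimastat wells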
ADAM10 ctr: ADAM10 inhibition, counter-screen for ADAM17 exosite hits; shares compounds with ADAM17 inh; recombinant ADAM10, EDANS/DABCYL FRET peptide cleavage, 3 h; inhibition, % at 6.95 µM; actives 47% (n = 2,900); AID 743256;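 active = mean inhibition over the triplicate runs exceeds the activity threshold set in the earlier primary screen, cut at about 20% in these data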;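 note: 0% = DMSO wells and 100% = marimastat wells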
ADAM17 confirm: confirmation of inhibitors of human ADAM17; shares compounds with ADAM17 inh; recombinant ADAM17, EDANS/DABCYL QFRET peptide cleavage; inhibition, % at 6.95 µM; actives 65% (n = 2,900); AID 743257;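 active = mean inhibition across replicates above the hit cutoff set in the primary screen, cut at about 8.5% in these data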;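 note: 0% = DMSO wells and 100% = marimastat wells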
* marks the source's active call; other numbers are inactive results.

`O=C(COc1cc(Cl)c(Cl)cc1Cl)Nc1cccc(O)c1` gave proKLK7 act -1, ADAM17 inh -4, ADAM10 inh 1, MPTP block 3, Pemphigus Ab inh 92 and rCAG RNA binder 4.
For O=C(NC(c1ccccc1)c1c(O)ccc2ccccc12)c1ccccc1Cl (stereo not given) the results were proKLK7 act -1, ADAM17 inh 10*, ADAM10 inh 21*, MPTP block 47, Pemphigus Ab inh 96, rCAG RNA binder 10, ADAM10 confirm 9, ADAM17 ctr 3, ADAM10 ctr 14 and ADAM17 confirm 8.7*.
For COc1ccc(NC(=O)CN(c2ccc(OC)c(Cl)c2)S(=O)(=O)c2ccccc2)c(OC)c1 the results were proKLK7 act 0, ADAM17 inh 14*, ADAM10 inh 34*, MPTP block 0, Pemphigus Ab inh 100, rCAG RNA binder 6, ADAM10 confirm 7, ADAM17 ctr 2, ADAM10 ctr 30* and ADAM17 confirm 17*.
`CCOC(=O)C1(Cc2cccc(Cl)c2)CCCN(C(=O)CCOC)C1` (stereo not given) gave proKLK7 act 0, ADAM17 inh -2, ADAM10 inh 0, MPTP block -1, Pemphigus Ab inh 104 and rCAG RNA binder -6.
For O=C1c2ccccc2C(=O)N1CCCCN(C(=O)c1cccc([N+](=O)[O-])c1)c1ccc(Cl)cc1 the results were proKLK7 act 0, ADAM17 inh 10*, ADAM10 inh 26*, MPTP block 7, Pemphigus Ab inh 103, rCAG RNA binder 6, ADAM10 confirm 5, ADAM17 ctr 2, ADAM10 ctr 30* and ADAM17 confirm 14*.
CNC(=O)C(NC(=O)CNC(=O)c1ccc(Cl)cc1)C(C)(C)C (stereo not given) was read as proKLK7 act 0, ADAM17 inh -1, ADAM10 inh -6, MPTP block -1, Pemphigus Ab inh 96 and rCAG RNA binder 0.
For O=C(COCC(=O)Nc1cccc(C(F)(F)F)c1)Nc1cccc(C(F)(F)F)c1 the results were proKLK7 act 0, ADAM17 inh 15*, ADAM10 inh 35*, MPTP block 14, Pemphigus Ab inh 101, rCAG RNA binder 16, ADAM10 confirm 0, ADAM17 ctr 0, ADAM10 ctr 42* and ADAM17 confirm 17*.
`Cc1ccc(-c2cc(-c3ccc(C)cc3O)[nH]n2)cc1` gave proKLK7 act 0, ADAM17 inh 12*, ADAM10 inh 33*, MPTP block 3, Pemphigus Ab inh 102, rCAG RNA binder 18, ADAM10 confirm 9, ADAM17 ctr 3, ADAM10 ctr 25* and ADAM17 confirm 14*.
`COc1ccc(OC)c(-c2csc(NC(=O)CSc3ccccc3)n2)c1` gave proKLK7 act 0, ADAM17 inh 10*, ADAM10 inh 20*, MPTP block 3, Pemphigus Ab inh 103, rCAG RNA binder 11, ADAM10 confirm 6, ADAM17 ctr 2, ADAM10 ctr 25* and ADAM17 confirm 11*.
For Cc1cc(N2CCN(Cc3ccccc3)CC2)n2nc(C)nc2n1 the results were proKLK7 act 0, ADAM17 inh 1, ADAM10 inh 0 and rCAG RNA binder 5.
For CC(C)[C@H](NS(=O)(=O)c1ccccc1)C(=O)OCC(=O)Nc1ccccc1Sc1ccccc1 the results were proKLK7 act 0, ADAM17 inh 9.6*, ADAM10 inh 20*, MPTP block 4, Pemphigus Ab inh 96, rCAG RNA binder 3, ADAM10 confirm 5, ADAM17 ctr 2, ADAM10 ctr 18 and ADAM17 confirm 9.1*.
For Cc1cc(CN2CCN(CC(=O)Nc3cc(Cl)ccc3-n3cncn3)CC2)no1 the results were proKLK7 act 0, ADAM17 inh -10, ADAM10 inh -12, MPTP block 0, Pemphigus Ab inh 98 and rCAG RNA binder -6.
Screening c1cnn2c(-c3ccc4c(c3)CCO4)cnc2c1 returned proKLK7 act 4, ADAM17 inh -12, ADAM10 inh -31, MPTP block 0 and rCAG RNA binder -1.
Screening CCOC(=O)C1CCCN(C(=O)c2cc3c(=O)n4ccccc4nc3s2)C1 (stereo not given) returned proKLK7 act 9, ADAM17 inh -209, ADAM10 inh inactive, MPTP block -1, Pemphigus Ab inh 76 and rCAG RNA binder -2.
Screening Cc1cccc(NC(=O)CC2SC(=O)N(c3ccccc3)C2=O)c1 (stereo not given) returned proKLK7 act 0, ADAM17 inh 4, ADAM10 inh 11, MPTP block 5, Pemphigus Ab inh 95 and rCAG RNA binder 29.
Screening O=C(COC(=O)c1ccccc1O)NCCc1c[nH]c2ccccc12 returned proKLK7 act 3, ADAM17 inh -3, ADAM10 inh -12, MPTP block 1, Pemphigus Ab inh 101 and rCAG RNA binder 3.
Screening CCCCCCCCN1C(=O)[C@H](CC(=O)NCc2ccc(OC)c(OC)c2)C[C@@]2(C(=O)OCC)CCCC=C12 returned proKLK7 act 0, ADAM17 inh 13*, ADAM10 inh 31*, MPTP block -3, rCAG RNA binder 3, ADAM10 confirm 4, ADAM17 ctr 1, ADAM10 ctr 41* and ADAM17 confirm 22*.
`COc1ccc(C(=O)CC(Nc2ccc([N+](=O)[O-])cc2)c2ccc(Cl)cc2)cc1` (stereo not given) gave proKLK7 act 0, ADAM17 inh 13*, ADAM10 inh 22*, MPTP block 28, Pemphigus Ab inh 96, rCAG RNA binder 15, ADAM10 confirm 9, ADAM17 ctr 3, ADAM10 ctr 38* and ADAM17 confirm 18*.
C#CCOCCOCCOCCNc1nc(N2CCN(C(=O)Cn3cc(CCO)nn3)CC2)nc(N2CCN(C(=O)Cn3cc(CCCCN)nn3)CC2)n1 was read as proKLK7 act 0, ADAM17 inh -4, ADAM10 inh -3, MPTP block -2, Pemphigus Ab inh 102 and rCAG RNA binder -5.
